# Screening results deposited in PubChem by National Center for Advancing Translational Sciences (NCATS).
# HepG2 viability: qHTS for Inhibitors of TGF-b: Cytotox Counterscreen | HepG2 CAGA-GFP viability, ATP luminescence, 18 h | Potency, µM (top dose mostly 46.1 µM), without a hit: at the highest dose activity change, negative = cytotoxicity, usual class: cytotoxic | 410,000 tested, 0.76% active; note: potency is the fitted concentration of half-maximal effect
#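 HepG2 CAGA-GFP cells (1000/well, DMEM with 1% FBS) received compound, then TGF-beta at 500 pg/mL final, and were incubated 18 hours at 37 degrees C. Viability was read by CellTiter-Glo luminescence. Media-only wells were set as complete cell-killing and DMSO as no toxicity.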
# DT40 TDP1 CPT: qHTS for Inhibitors of human tyrosyl-DNA phosphodiesterase 1 (TDP1): qHTS in cells in presence of CPT; chicken DT40 Tdp1-/-;hTDP1 cells + 20 nM CPT, ATP luminescence, 48 h; Potency, µM (top dose mostly 46.2 µM), for inactives: top-dose activity change, negative = growth inhibition, hits mostly inhibitors; 420,000 tested, 12% active; note: potency is the fitted concentration of half-maximal effect; % is set by controls: 0 for no effect and ±100 for the full control effect; nearly all actives have a fitted effect of over 55% in size
#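 Cell growth measured by CellTiter-Glo luminescence after a minimum 48 h, 37 C compound exposure with 20 nM CPT in Tdp1-knockout DT40 cells stably expressing hTDP1, seeded 400/well; qHTS titration format.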
# TGFb SMAD3 inh: qHTS for Inhibitors of TGF-b. HepG2 CAGA-GFP TGF-b/SMAD3 reporter, GFP fluorescence, 18 h; TGF-beta stimulated, 500 pg/mL final. Potency, µM (titrated, usually from 46.1 µM), without a hit: at the highest dose activity, negative = inhibition, most hits filed as inhibitors. 410,000 tested, 1.2% active. AID 588855, 2011; note: potency is the fitted concentration of half-maximal effect; % is set by controls: 0 for no effect and ±100 for the full control effect; nearly all actives have a fitted effect of over 65% in size
#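 Per well, imaged GFP fluorescence of HEPG2 CAGA-GFP cells gives the signal; cells get compound, then TGF-beta (500 pg/mL final), 18 h at 37 degrees C; %Activity versus -TGF-beta and +DMSO controls.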
# TDP1 inh: qHTS Assay for Inhibitors of Tyrosyl-DNA Phosphodiesterase (TDP1); Tyrosyl-DNA phosphodiesterase 1 (Homo sapiens), Q9NUW8; recombinant TDP1, AlphaScreen DNA substrate cleavage; Potency, µM (top dose mostly 130 µM), without a hit: at the highest dose activity change, negative = inhibition, hits mostly inhibitors; 350,000 tested, 0.28% active; AID 485290, 2010; note: potency is the fitted concentration of half-maximal effect; % is set by controls: 0 for no effect and ±100 for the full control effect; nearly all actives have a fitted effect of over 40% in size
# Target sequence (Q9NUW8 whole entry, looked up): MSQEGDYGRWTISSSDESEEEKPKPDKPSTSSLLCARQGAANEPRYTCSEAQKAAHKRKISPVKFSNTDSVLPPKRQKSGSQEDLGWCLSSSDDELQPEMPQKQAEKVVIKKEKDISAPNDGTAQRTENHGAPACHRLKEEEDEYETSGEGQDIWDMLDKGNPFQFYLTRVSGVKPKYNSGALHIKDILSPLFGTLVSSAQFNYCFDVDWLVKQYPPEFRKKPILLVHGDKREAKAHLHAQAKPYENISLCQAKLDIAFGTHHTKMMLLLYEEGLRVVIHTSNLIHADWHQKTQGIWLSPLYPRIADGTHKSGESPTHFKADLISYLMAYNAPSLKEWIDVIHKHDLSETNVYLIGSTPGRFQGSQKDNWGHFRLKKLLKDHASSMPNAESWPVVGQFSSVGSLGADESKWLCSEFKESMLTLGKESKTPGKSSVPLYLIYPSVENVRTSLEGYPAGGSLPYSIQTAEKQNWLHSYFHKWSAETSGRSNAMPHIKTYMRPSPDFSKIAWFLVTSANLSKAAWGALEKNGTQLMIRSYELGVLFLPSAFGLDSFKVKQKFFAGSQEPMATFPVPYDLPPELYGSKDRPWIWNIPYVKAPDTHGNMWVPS
#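 E. coli-derived human Tdp1, 1 nM final. Cpd preinc 15 min RT; substrate 15 nM final, 5 min RT; AS bead mix 10 ug/ml final, 10 min RT. Signal loss = tyrosine-FITC cleavage. No-enzyme wells = max signal.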
# IL1B secr inh: qHTS for Inhibitors of Inflammasome Signaling: IL-1-beta AlphaLISA Primary Screen; THP-1 LPS/ATP IL-1B secretion, AlphaLISA, 16 h; hits give low values; activity change, % at 57.5 µM; 360,000 tested, 4.7% active; AID 743279, 2014; in the data active = activity change below about -50%; inconclusive = mostly about -30% to -49%; note: % is set by controls: 0 for no effect and ±100 for the full control effect
#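 Secreted IL-1B measured by AlphaLISA bead assay after 16 h compound exposure of THP-1 cells; compounds (final up to 57.5 uM) added 1 h before LPS (250 ng/mL) and ATP (1.25 mM) stimulation; lower signal means less secretion.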
# DT40 TDP1 no CPT: qHTS for Inhibitors of human tyrosyl-DNA phosphodiesterase 1 (TDP1): qHTS in cells in absence of CPT. DT40 Tdp1-/- hTDP1 cells, no CPT, ATP luminescence, 48 h. Potency, µM (doses to about 46.2 µM), inactives show at the highest dose activity change, negative = growth inhibition, hits mostly inhibitors. 420,000 tested, 15% active; note: potency is the fitted concentration of half-maximal effect; % is set by controls: 0 for no effect and ±100 for the full control effect; nearly all actives have a fitted effect of over 55% in size
#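 Growth kinetics read by CellTiter-Glo luminescence after ≥48 hr at 37 °C. Cells: DT40 Tdp1-/- stably carrying human TDP1, 400 per well, compound exposure in the absence of CPT (DMSO vehicle).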
# Active calls of the source: *; ? = inconclusive; · = not tested or not shown; [ ] = another dose, or the depositor's remark. In the library only some 19% were active in any assay of this set; here they are far more common. Unless noted, calls come from the whole dose curve; as a rule, active = well fitted curve in the direction sought with a large enough effect; inconclusive = small, poorly fitted or top-dose-only effect, or another doubt; inactive = no such curve, though single readings can be large; an effect the other way counts as inactive or inconclusive.
SMILES,HepG2 viability,DT40 TDP1 CPT,TGFb SMAD3 inh,TDP1 inh,IL1B secr inh,DT40 TDP1 no CPT
COC(C[C@@H](O)C[C@H](O)COCc1ccccc1)OC,-1.5%,1.6%,7.5%,0.0%,18.1,9.4%
C[C@@H](CN=[N+]=[N-])CN1CC[C@H](NC(=O)OCc2ccccc2)CCC1=O,-18.6%,?,?,·,19.8,?
Cc1ccc(Cl)cc1-n1c(=O)cc(N2CCN(c3ccc(F)cc3)CC2)[nH]c1=O,-13.0%,?,0.0%,1.1%,·,?
C[C@@]12C(=O)N(c3ccc(Br)cc3)C(=O)N1[C@@H]1c3ccccc3OC[C@@H]1[C@H]2c1ccccc1,-2.0%,?,-1.7%,0.6%,-2.3,18.4µM*
CCN(CC)CC(=O)Nc1ccc(C)cc1C(=O)c1ccccc1,-8.5%,-19.6%,3.0%,6.2%,5.3,?
CCOC(=O)CNC(=O)C1CCCCC1,-9.8%,-6.9%,0.4%,1.4%,·,-0.4%
CC(=O)O[C@@H]1C(CO[Si](C)(C)C(C)(C)C)=C(Br)C(=O)[C@@H]2O[C@]12C,·,·,·,-2.5%,·,·
CSCCC1NC(=O)N(CC(=O)Nc2ccc(-c3ccccc3)cc2)C1=O (configuration not stated),-1.5%,-2.6%,1.0%,2.6%,-9.3,3.7%
COC(=O)c1cc(NC(=O)c2ccc(F)cc2)cc(C(=O)OC)c1,4.3%,0.5%,8.3%,-7.6%,0.0,0.5%
O=C(N/N=C\c1ccc([N+](=O)[O-])o1)C1COc2ccccc2O1 (configuration not stated),-146.2%,7.31µM*,15.8µM*,0.0%,-15.4,6.51µM*
Cc1ccc(C(=O)NCC(C)NC(=O)c2ccc(C)c(C)c2)cc1C (configuration not stated),-29.6%,?,-7.4%,·,-26.4,25.9µM*
Cc1ccc(C)c2[nH]c(=O)c(CN(CCCN(C)C)C(=O)NCc3ccccc3)cc12,-24.1%,?,0.7%,4.2%,?,23.1µM*
CCN1C(=O)CC(C(C)C)N(C2CCCC2)c2nc(Nc3ccc(C(=O)NC4CCN(C)CC4)cc3OC)ncc21 (configuration not stated),-90.5%,?,?,·,-73.8*,?
CC(=O)C1=C(C)OC2(O)c3ccccc3C(=O)C12O (configuration not stated),-5.0%,?,-17.3%,-2.8%,12.4,18.4µM*
CSc1nnc(NC(=O)c2cc(=O)c3cc(C)c(C)cc3o2)s1,10.1%,2.3%,-7.4%,4.9%,·,-1.3%
O=C(CS(=O)c1ccc(C(F)(F)F)cc1[N+](=O)[O-])Oc1ccccc1 (configuration not stated),3.55µM*,5.8µM*,?,-5.1%,-114.1*,4.61µM*
COc1cccc(-c2csc(NC(=O)Nc3ccccc3)n2)c1,-48.6%,7.31µM*,?,·,-22.5,2.31µM*
Cc1cc(C)c2nc(N(Cc3cccnc3)C(=O)Cc3ccccc3)sc2c1,4.3%,?,0.0%,2.6%,·,?
Cc1sc2ncnc(Sc3ccccc3C(=O)Nc3ccc(Br)cc3)c2c1C,9.1%,23.1µM*,-37.1%,8.2%,-15.5,16.4µM*
NC(=O)c1cc2ccccc2oc1=NCc1ccccc1,-7.9%,-9.7%,37.1%,4.0%,-26.0,-19.5%
Cc1nnc(SCC(=O)N2CCc3ccccc32)s1,-7.1%,-3.9%,0.0%,0.0%,25.2,-9.1%
COc1ccc(-n2c(C)cc(/C=C3\C(=O)NN(c4ccccc4)C3=O)c2C)cc1,8.9%,3.7%,0.7%,-2.6%,2.9,-15.3%
COc1ccc(NC(=O)CCSc2ccc(C)cc2)cc1,-9.6%,?,-24.4%,0.0%,20.5,?
